Compound activity (PubChem)
Most compounds without a hit are left out; they make up all but 21% or so of the library.
Cycloheximide cs: counter-screen hit for Shiga toxin inhibitors, cycloheximide. cell reporter, cycloheximide protein synthesis inhibition counterscreen. max response, %. 300,000 compounds, 12% hits. AID 2314; in the data active = max response mostly above about 13%, no sharp cut-off; inactive = mostly below about 14%; also: read at 38.3 µM for the half of the compounds with a filed dose; 0% is about no effect
Pf growth 48h: P. falciparum growth inhibition at 48 hours (one generation); P. falciparum luciferase growth in erythrocytes, 48 h; 310,000 compounds, 5.9% hits; Potency, µM (top dose mostly 28.7 µM), for the others: at the highest dose activity change, negative = inhibition, hits mostly inhibitors; also: potency is read from the fitted curve at half-maximal effect; % is scaled to controls: 0 for no effect and ±100 for the full control effect
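Read-out is firefly luciferase luminescence from an integrated reporter in P. falciparum, so falling signal marks reduced parasite growth. Infected erythrocytes were at 2% hematocrit and 0.1% parasitemia (final) in Albumax-supplemented RPMI 1640.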
Pf growth 96h: inhibits malaria parasite growth, 96 h | Potency, µM (doses to about 28.7 µM), without a hit: at the top dose activity change, negative = inhibition, hits mostly inhibitors | P. falciparum luciferase reporter growth, 96 h | AID 504834 | 320,000 compounds, 6.9% hits; also: potency is read from the fitted curve at half-maximal effect; % is scaled to controls: 0 for no effect and ±100 for the full control effect
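Erythrocytes infected with luciferase-expressing P. falciparum were dispensed at 2% hematocrit and 0.05% parasitemia (final), then incubated with compounds 96 hours at 37 C in 5% CO2. Luminescence after detection reagent addition reported growth.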
Shiga toxin inh: Shiga toxin inhibition | inhibition, % at 38.7 µM | 290,000 compounds, 9.2% hits | AID 2315 | Vero cells, Shiga toxin protein synthesis inhibition reporter; in the data active = inhibition mostly above about 28%, no sharp cut-off; inactive = mostly below about 43%; also: 0% is about no effect
The depositor's hits bear a star; ? = inconclusive; / = no result shown; + = active, no number; [ ] = remark or other dose. Unless noted, calls follow the shape of the dose curve; as a rule, active = well fitted inhibition curve with a large enough effect; inconclusive = small, poorly fitted or top-dose-only effect, or another doubt; inactive = no such curve, though single readings can be large or run the other way.

SMILES | Cycloheximide cs | Pf growth 48h | Pf growth 96h | Shiga toxin inh
COCC(C)n1c(C)cc(C(=O)CSc2nc3ccccc3c(=O)[nH]2)c1C (stereo not given) | 16* | ? | ? | 45
CC(C)N1CC=C2C(C#N)=C(N)C(C#N)(C#N)C(c3ccccc3)C2C1 (stereo not given) | -1 | -27% | -7%[5.75 µM] | -10
COc1ccc(CNC(=O)C2CC(c3cccc([N+](=O)[O-])c3)=NO2)cc1 (stereo not given) | 36* | 78% | 131% | 38*
CC1(C)C=Cc2cc3ccc(=O)oc3cc2O1 | 53* | 84% | ? | 62*
N#Cc1c(N)nc2c3c(sc(=N)c2c1N)NC(=O)CC3c1c(F)cccc1Cl (stereo not given) | -1 | ? | 8.3µM* | -7
Cn1cc(C(=O)N/N=C/C(Br)=C/c2ccccc2)ccc1=O | 2 | ? | ? | 15
CC(=O)/C(=C/N(C)C)C(=O)Nc1ccc(Cl)cc1Cl | 21 | 2% | -8% | 16
CCCOc1ccc(/C=N/Nc2cc(N3CCOCC3)ncn2)c(O)c1 | -1 | 2.1µM* | -6% | -3
O=C(O)C1=C[C@H](c2ccc(Br)cc2)C[C@H](OCc2ccc(CO)cc2)O1 | 1 | 43% | 36% | -12
COc1ccc(CN(C)C(=O)C2CSC3(C)CCC(=O)N23)cc1OC (stereo not given) | / | 5% | ? | /
CCN(CC)CCNC(=S)Nc1ccc(Cl)cc1 | 2 | 5% | 31% | -9
O=C(N/N=C/c1ccccc1F)C(=O)N1CCCCCC1 | 24* | 31% | ? | 34*
O=C(O)COCC(=O)Nc1ccc(OCCc2ccccc2)cc1 | -1 | -8% | 17% | 7
Cc1ccc(-c2ocnc2C(=O)Nc2ccccc2NC(=O)c2ccccn2)cc1 | 9 | 2.1µM* | 18% | -12
O=C(CN1CCCCC1)Nc1nc(-c2ccc(Cl)cc2)cs1 | -4 | -7% | 1% | -7
CCC(=O)c1ccc(OCC(=O)OCC(=O)NCC2CCCO2)cc1 (stereo not given) | 19* | 11% | 24% | 20
CCCc1nn(C)c(C(=O)Nc2cccc(CC)c2)c1Cl | 18* | 39% | 58% | +
COc1ccc(OC)c(CC(NC(C)=O)C(=O)NC2CCN(c3c(Cc4ccccc4)c(C)nc4ncnn34)CC2)c1 (stereo not given) | -1 | ? | ? | -9
O=C(CC1C(=O)NCCN1CC1CCCCC1)NCc1cccc(F)c1F (stereo not given) | -2 | 7% | -2% | -26
COc1cccc(NC(=O)Nc2cc(C)ccc2F)c1 | 27* | 61% | 14% | 95*
C[C@@H](CSc1ccccc1)CN1CC[C@H](C(C)(C)C)CCC1=O | -3 | ? | 90% | 14
Cc1cc(C(=O)NCc2csc(-c3ccccc3)n2)no1 | 51* | 59% | 1% | 95*
COC(=O)c1c(NC(C)=O)sc2c1CCN(Cc1ccccc1)C2 | -4 | -3% | 4% | -4
CCN(CC(=O)Nc1ccc2c(c1)OCCO2)CC(=O)Nc1ccc2c(c1)OCO2 | 15 | ? | -36% | 21
Cc1ccc(C2CC(c3ccccc3)=NN2C(=O)CSc2nnc(-c3ccc(Cl)cc3)o2)o1 (stereo not given) | 16 | 14% | 13% | -4
SMILES | Cycloheximide cs | Pf growth 48h | Pf growth 96h | Shiga toxin inh
S=C(NCCC1=CCCCC1)Nc1ccc(Cl)cc1 | 44* | -1% | ? | 63*
O=C1C2C3C=CC(C3)C2C(=O)N1CCN1CCN(S(=O)(=O)c2ccc3ccccc3c2)CC1 (stereo not given) | -1 | -18% | 15% | 4
S=C(NCCc1ccccc1)N1CCn2cccc2C1c1cccnc1 (stereo not given) | 17 | 12µM* | 10µM* | 1
Cc1ccc2cc(CN(Cc3ccc4c(c3)OCO4)Cc3nnnn3Cc3ccco3)c(=O)[nH]c2c1C | -1 | 8.3µM* | ? | 8
COc1ccc(NC(=O)CSc2nnc(C3CCCCC3)o2)c(OC)c1 | -3 | 7% | -1% | 20
Cc1ccccc1Cn1nc(C)c(NC(=O)c2noc3c2CCCC3)c1C | 0 | ? | ? | -6
CCN1C(=O)[C@@H]2[C@@H](c3ccc(-c4ccc(C(C)=O)cc4)cc3)N3CCCC[C@@]3(C(=O)OC)[C@@H]2C1=O | / | 10µM* | 12µM* | /
Cc1sc(NC(=O)CN(C)C2CCCCC2)nc1-c1ccc2c(c1)CCN2S(=O)(=O)c1ccccc1 | -4 | / | 2.9µM* | -9
O=C(NCc1ccc2c(c1)OCO2)c1ccc(Br)s1 | 12* | 83% | 41% | 16
Cc1nn(C)cc1C1C(C#N)=C(N)N(c2ccc(F)c([N+](=O)[O-])c2)C2=C1C(=O)CCC2 (stereo not given) | -1 | ? | 9.3µM* | -4
CC(C)NC(=S)N/N=C/c1ccc(C(C)(C)C)cc1 | 21* | ? | ? | 28
CC(NC(=O)COC(=O)C1(C)CC1(Cl)Cl)c1ccccc1 (stereo not given) | / | 5% | 21% | /
CCCCNC(=O)Nc1nc2ccc(CC)cc2s1 | 34* | 44% | 45% | 73*
Cc1ccc(N2C(N)=C(C#N)C(c3cccnc3)C3=C2CCCC3=O)cc1 (stereo not given) | 10 | ? | ? | -16
CCOC(=O)N1CCC(n2c(SCC(=O)N3CCC(C)CC3)nc3ccccc3c2=O)CC1 | -5 | 10µM* | 4.7µM* | -29
O=C(NC(=S)N1CCCCC1)c1csc([N+](=O)[O-])c1 | -2 | 15µM* | 5.2µM* | 8
Cc1ccc(CS(=O)(=O)c2ncc(Cl)c(C(=O)Nc3ccc(OC(F)F)cc3)n2)cc1 | 17* | 31% | 5% | 27
CCc1ccccc1NC(=O)NC1CC2CCC(C1)N2Cc1cccs1 (stereo not given) | -2 | -12% | ? | -16
COc1cc(OC)c(C(=O)/C=C/c2ccccc2)c(O)c1O | 5 | ? | 12µM* | 4
COc1ccc(C2=NN(C(=O)c3cccs3)C(c3ccc(OC)cc3)C2)cc1 (stereo not given) | 13* | ? | ? | 22
NCCc1ccc(OCc2ccccc2)c(OCc2ccccc2)c1 | / | ? | 10µM* | /
CCn1c(/C=C2/C(=O)N(C)c3ccccc32)nc2ccccc2c1=O | -1 | ? | -17% | -13
O=C(NCC1CCCC(CNC(=O)N2CCc3ccccc32)C1)N1CCc2ccccc21 (stereo not given) | 13 | / | 5.9µM* | -8
Cc1ccc(N2C(=O)CC(N3CCN/C3=C3\CC/C(=C\c4ccccc4)C3=O)C2=O)cc1 (stereo not given) | 3 | -19% | 9% | -7
COc1ccc(CN(CC(=O)NCCc2ccccc2)C(=O)CCC(=O)Nc2ccccn2)cc1 | -1 | -5% | -5% | -3
SMILES | Cycloheximide cs | Pf growth 48h | Pf growth 96h | Shiga toxin inh
Cc1cc(NC(=O)NN2CCOCC2)nn1-c1c(Cl)cc(Cl)cc1Cl | -2 | ? | ? | 7
NS(=O)(=O)OCC(Cc1ccccc1)N1C(=O)c2ccccc2C1=O (stereo not given) | -2 | 24% | -16% | -4
COc1ccc(-c2nc(C#N)c(NCc3ccc(F)cc3)o2)cc1OC | 24* | ? | / | 45
O=C(Nc1cccc(-c2cnc3ccccc3n2)c1)C1CC(=O)N(c2ccccc2)C1 (stereo not given) | 18 | 3% | 14% | 25
Cc1cccc(C)c1OCc1cc(C(=O)N2CC3C[C@@H]4CC2C[C@H](C3)C4)no1 | 65* | 38% | -24% | 96*
O=C(OCc1nnc(-c2ccccc2)o1)c1ccc2c(c1)OCCO2 | 22* | 71% | 104% | 45*
CC/C(=C\C1CCCCC1)C(NP(=O)(c1ccccc1)c1ccccc1)c1ccccc1 (stereo not given) | -6 | 9.3µM* | 6.6µM* | -13
Cc1cc([N+](=O)[O-])c2c(c1C)C1C=CCC1C(c1ccccn1)N2 (stereo not given) | 0 | ? | ? | 8
O=[N+]([O-])c1ccc(/C=C/c2ccncc2)cc1 | 30* | 37% | ? | 68*
C=CCc1c(Cl)nc(C)nc1NCc1ccccc1 | 2 | 6% | ? | -9
O=C(CCCN1C(=O)c2ccccc2C1=O)NCCN1C(=O)S/C(=C\c2cccs2)C1=O | -1 | 22% | ? | 14
CN(C(=O)CSc1nnc(-c2ccco2)n1Cc1ccccc1)C1CCS(=O)(=O)C1 (stereo not given) | / | -27% | -23% | /
CC1CCCCC12NC(=O)N(CC(=O)N1CCN(Cc3ccc(C#N)cc3)CC1)C2=O (stereo not given) | / | -2% | -29% | /
